“And” between values parts separate entries of the source, which are not always exact repeats. Equal values may be shown once. About 83,000 compounds went through this panel and 20% of them were active in at least one assay; those are over-represented in the sample as a whole.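 Single-concentration screen, 48 h exposure, 96-well plates. Endpoint: percent growth. Below 10 = active.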 The source made the active and inactive calls.
Legend:
Experiment in all cases: NCI-60 one-dose screen, 48 h (100 = growth as untreated, 0 = no growth, -100 = all killed)
Settings in all cases: 10 µM unless noted
NCI-H23 lung = test system: NCI-H23 lung
NCI-H322M lung = test system: NCI-H322M lung
HOP-62 NSCLC = test system: HOP-62 NSCLC
NCI-H460 lung = test system: NCI-H460 lung
HOP-92 NSCLC = test system: HOP-92 NSCLC
A549/ATCC NSCLC = test system: A549/ATCC NSCLC
786-0 renal = test system: 786-0 renal
COLO 205 colon = test system: COLO 205 colon
DU-145 prostate = test system: DU-145 prostate
K-562 leukemia = test system: K-562 leukemia
MALME-3M melanoma = test system: MALME-3M melanoma
MDA-MB-231 breast = test system: MDA-MB-231 breast
RXF 393 renal = test system: RXF 393 renal
SF-268 CNS = test system: SF-268 CNS
SF-295 CNS = test system: SF-295 CNS
SF-539 CNS = test system: SF-539 CNS
UACC-257 melanoma = test system: UACC-257 melanoma
M14 melanoma = test system: M14 melanoma
NCI-H522 lung = test system: NCI-H522 lung

SMILES	growth (NCI-H23 lung)	growth (NCI-H322M lung)	growth (HOP-62 NSCLC)	growth (NCI-H460 lung)	growth (HOP-92 NSCLC)	growth (A549/ATCC NSCLC)	growth (786-0 renal)	growth (COLO 205 colon)	growth (DU-145 prostate)	growth (K-562 leukemia)	growth (MALME-3M melanoma)	growth (MDA-MB-231 breast)	growth (RXF 393 renal)	growth (SF-268 CNS)	growth (SF-295 CNS)	growth (SF-539 CNS)	growth (UACC-257 melanoma)	growth (M14 melanoma)	growth (NCI-H522 lung)
Cc1nc2c(=O)[nH]c(=S)[nH]c2[nH]c1=O	108% (inactive) and 101% (inactive)	98% (inactive) and 111% (inactive)	108% (inactive) and 99.1% (inactive)	106% (inactive) and 110% (inactive)	111% (inactive)	103% (inactive) and 105% (inactive)	112% (inactive) and 107% (inactive)	108% (inactive) and 115% (inactive)	112% (inactive) and 119% (inactive)	102% (inactive)	108% (inactive)	112% (inactive) and 102% (inactive)	111% (inactive) and 125% (inactive)	109% (inactive) and 104% (inactive)	111% (inactive) and 94.6% (inactive)	104% (inactive) and 99.1% (inactive)	110% (inactive) and 97.8% (inactive)	113% (inactive) and 110% (inactive)	
Cc1ccc(N)cc1S(=O)(=O)O	109% (inactive) and 107% (inactive)	125% (inactive) and 113% (inactive)	104% (inactive) and 112% (inactive)	109% (inactive) and 107% (inactive)	93.1% (inactive)	108% (inactive) and 102% (inactive)	107% (inactive) and 98.5% (inactive)	109% (inactive) and 111% (inactive)	111% (inactive) and 119% (inactive)	98.3% (inactive) and 85.5% (inactive)	122% (inactive) and 113% (inactive)	109% (inactive)	124% (inactive) and 108% (inactive)	101% (inactive) and 102% (inactive)	111% (inactive) and 112% (inactive)	104% (inactive) and 120% (inactive)	117% (inactive) and 92.7% (inactive)		127% (inactive)
O=C1C(=O)c2ccccc2C(O)=C1CC=C(Cl)Cl	67.6% (inactive) and 71.5% (inactive)	75.8% (inactive) and 58% (inactive)	50.9% (inactive) and 61.3% (inactive)	17.1% (inactive) and 17.9% (inactive)	36.4% (inactive) and 87.3% (inactive)	56% (inactive) and 44.5% (inactive)	39.5% (inactive) and 60% (inactive)	57.1% (inactive) and 57.7% (inactive)	68% (inactive) and 63.4% (inactive)	31% (inactive) and 33% (inactive)	68.5% (inactive) and 69.2% (inactive)	72.8% (inactive) and 71.8% (inactive)	51.8% (inactive) and 71.7% (inactive)	45.2% (inactive) and 53.9% (inactive)	38.5% (inactive) and 14.4% (inactive)	44.7% (inactive) and 55.6% (inactive)	43.2% (inactive) and 74.3% (inactive)	57.3% (inactive) and 69% (inactive)	43.7% (inactive) and 42.1% (inactive)
C(=N\OCCc1ccccc1)/c1ccccn1	109% (inactive)	138% (inactive) and 105% (inactive)	127% (inactive)	103% (inactive) and 111% (inactive)	103% (inactive)	102% (inactive) and 101% (inactive)	96.7% (inactive) and 97.1% (inactive)	135% (inactive) and 115% (inactive)	111% (inactive) and 106% (inactive)	115% (inactive)	153% (inactive) and 95.9% (inactive)	124% (inactive) and 112% (inactive)	116% (inactive) and 119% (inactive)	107% (inactive) and 105% (inactive)	96.6% (inactive)	104% (inactive) and 93.6% (inactive)	109% (inactive) and 104% (inactive)	115% (inactive) and 117% (inactive)	
CC1OS(=O)OC1C (stereo unspecified)	101% (inactive) and 95.8% (inactive)	108% (inactive) and 94% (inactive)	101% (inactive) and 105% (inactive)	104% (inactive) and 102% (inactive)	114% (inactive) and 96.3% (inactive)	97.9% (inactive) and 104% (inactive)	103% (inactive) and 105% (inactive)	112% (inactive) and 102% (inactive)	113% (inactive) and 102% (inactive)	82.6% (inactive) and 110% (inactive)	107% (inactive) and 91% (inactive)	109% (inactive)	99.4% (inactive) and 104% (inactive)	110% (inactive)	100% (inactive)	97.4% (inactive) and 99.1% (inactive)	99.8% (inactive) and 94.2% (inactive)	99.1% (inactive) and 102% (inactive)	68.9% (inactive) and 94.9% (inactive)
O=[N+]([O-])c1ccc(N2CCN=N2)cc1	99.6% (inactive)	88% (inactive)	82.9% (inactive)	98.9% (inactive)	89% (inactive)	82.2% (inactive)	84.8% (inactive)	92.7% (inactive)	88.2% (inactive)	63.6% (inactive)	106% (inactive)	80.4% (inactive)	109% (inactive)	85.8% (inactive)	97.1% (inactive)	93.4% (inactive)	91.5% (inactive)	82.7% (inactive)	78.8% (inactive)
Clc1ccc(/C=C/c2ccc3ccccc3n2)cc1	37.6% (inactive) and 89.5% (inactive) and 71.2% (inactive)	38.8% (inactive) and 90.3% (inactive) and 86.1% (inactive)	45.2% (inactive) and 95.4% (inactive) and 93.5% (inactive)	8.45% (active) and 86% (inactive) and 81.1% (inactive)	42.9% (inactive) and 67% (inactive) and 85.3% (inactive)	25.9% (inactive) and 92.3% (inactive) and 96.6% (inactive)	55.3% (inactive) and 97.8% (inactive) and 100% (inactive)	-6.62% (active) and 112% (inactive) and 100% (inactive)	1.65% (active) and 108% (inactive) and 103% (inactive)	17.7% (inactive) and 91.2% (inactive) and 87.3% (inactive)	62.3% (inactive) and 89.8% (inactive) and 77.1% (inactive)	31% (inactive) and 80.1% (inactive) and 84% (inactive)	8.75% (active) and 117% (inactive)	43.4% (inactive) and 97.7% (inactive) and 96.9% (inactive)	17.9% (inactive) and 74% (inactive) and 84.7% (inactive)	1.74% (active) and 102% (inactive)	44.2% (inactive) and 134% (inactive) and 104% (inactive)		-38.8% (active) and 79.1% (inactive) and 76.8% (inactive)
O=C(c1ccc(Cl)cc1)C1C(c2ccccc2)C1[N+](=O)[O-] (stereo unspecified)	84.6% (inactive)	89.8% (inactive)	98% (inactive)	104% (inactive)		98.6% (inactive)	98.8% (inactive)	111% (inactive)	105% (inactive)	92.7% (inactive)	104% (inactive)	91.2% (inactive)	106% (inactive)	98.1% (inactive)	103% (inactive)	103% (inactive)	105% (inactive)	102% (inactive)	101% (inactive)
N#Cc1c[nH]n2ccnc12	99.3% (inactive)	98.7% (inactive)	86% (inactive)	119% (inactive)	99.5% (inactive)	86.7% (inactive)	97.3% (inactive)	109% (inactive)	111% (inactive)	106% (inactive)	106% (inactive)	111% (inactive)	113% (inactive)	107% (inactive)	99.8% (inactive)	104% (inactive)	97.7% (inactive)		
CNc1ccc(O)cc1	114% (inactive) and 104% (inactive)	122% (inactive) and 98.3% (inactive)	104% (inactive)	105% (inactive) and 115% (inactive)	102% (inactive)		109% (inactive) and 106% (inactive)	132% (inactive) and 117% (inactive)	121% (inactive) and 113% (inactive)	104% (inactive) and 118% (inactive)	110% (inactive) and 107% (inactive)	104% (inactive) and 98.9% (inactive)	95.6% (inactive) and 114% (inactive)	121% (inactive) and 113% (inactive)	101% (inactive)	104% (inactive) and 107% (inactive)	91.5% (inactive) and 115% (inactive)	118% (inactive) and 113% (inactive)	96.3% (inactive) and 93% (inactive)
Cc1ccc(NC(=S)N/C=C(\c2ccccc2)S(=O)Cc2ccccc2)c(C)c1 (stereo unspecified)	99.7% (inactive)	94.8% (inactive)	95.8% (inactive)	101% (inactive)	80.1% (inactive)	97.7% (inactive)	98.2% (inactive)	104% (inactive)	109% (inactive)	98.2% (inactive)	106% (inactive)	104% (inactive)	106% (inactive)	101% (inactive)	98.9% (inactive)	103% (inactive)	98.9% (inactive)	97.3% (inactive)	90.5% (inactive)

From PubChem BioAssay (NCI)
